# Screening data (PubChem BioAssay)
# GLD-1 RNA inh: GLD-1-TGE RNA interaction inhibition (C. elegans). 320,000 tested, 0.44% active. inhibition, % at 5.96 µM. purified GLD-1 + fluorescein TGE RNA, fluorescence polarization. AID 2280;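 active means percent inhibition above a per-plate cutoff, the plate mean of test compounds plus 3 SD, cut at about 30% in these data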;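 further: 0% = DMSO wells with GLD-1 and probe and 100% = wells lacking GLD-1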
# MEX-5 binding: C. elegans MEX-5 TCR-2 RNA binding activity. MEX-5/FITC-TCR2 RNA binding, fluorescence polarization; active compounds read low. activity score (negative = inhibition of binding), % at 10 µM. 300,000 tested, 0.38% active. Q9XUB2;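 active means inhibition past about -25% in most replicates, and total fluorescence under double the plate's negative control median, limit read from the data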;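 further: 0% = DMSO and -100% = 5 µM competing unlabeled TCR2 RNA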
# Target sequence (Q9XUB2 whole entry, looked up): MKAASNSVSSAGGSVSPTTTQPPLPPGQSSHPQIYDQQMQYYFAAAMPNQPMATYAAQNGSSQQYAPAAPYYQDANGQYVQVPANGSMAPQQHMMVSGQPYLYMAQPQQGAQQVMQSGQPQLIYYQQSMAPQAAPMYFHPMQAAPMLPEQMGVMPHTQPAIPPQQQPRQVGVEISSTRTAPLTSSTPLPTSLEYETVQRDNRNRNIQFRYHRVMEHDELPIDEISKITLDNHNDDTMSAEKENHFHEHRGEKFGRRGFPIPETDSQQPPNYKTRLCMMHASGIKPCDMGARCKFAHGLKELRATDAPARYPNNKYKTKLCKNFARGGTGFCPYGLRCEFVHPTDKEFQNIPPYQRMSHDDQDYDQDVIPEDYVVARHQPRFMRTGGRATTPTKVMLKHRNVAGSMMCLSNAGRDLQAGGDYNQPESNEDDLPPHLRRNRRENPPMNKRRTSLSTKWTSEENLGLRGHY
# EBV gp42 block: blocks Epstein-Barr virus glycoprotein 42 binding; Fluorescence polarization binding assay, mP read-out; AID 1085; inhibition, % (tested at 21.74 µM); 220,000 tested, 0.42% active; in the data active means inhibition above about 50%
# Bcl-xL primary: blocks human Bcl-xL binding to Bim BH3 peptide | Q07817 | GST-Bcl-xL / FITC-Bim BH3 peptide fluorescence polarization | inhibition, % at 10.9 µM | 320,000 tested, 0.7% active | AID 2129;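 active means inhibition above the mean of all tested compounds plus 3 SD, cutoff set per campaign, cut at about 30% in these data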;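 further: 0% = DMSO wells and 100% = unlabeled Bim-BH3 peptide competitor; inhibitors lower millipolarization by displacing the labeled peptide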
# eLon inh: E. coli protease La inhibition; P0A9M0; purified E. coli Lon protease, fluorescence polarization; inhibition, % at 7.94 µM; 360,000 tested, 0.42% active; AID 602123; in the data active means inhibition above about 13%, passing the limit was not always enough;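 further: 0% = enzyme with probe and DMSO and 100% = no enzyme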
# * hit, by the source's call; ? = inconclusive; . = no result shown. Rows were chosen to be rich in hits. Some 1.3% of all compounds tested hit in one or more screens of this group.
SMILES,GLD-1 RNA inh,MEX-5 binding,EBV gp42 block,Bcl-xL primary,eLon inh
CC(N=Cc1cccc(O)c1O)c1ccccc1 (stereo unspecified),14.5,-2.7,-15.6,33.3*,10.5
COc1cc(/C=C2/C(=O)NN(c3cccc(C)c3)C2=O)cc([N+](=O)[O-])c1O,0.2,-27.1*,-2.3,27.7,6.1
O=C(OCN1C(=O)c2ccccc2C1=O)C1CCCCC1,-6.2,2.3,-8.6,8.9,1.7
CCN(Cc1cccc(F)c1)C(=O)c1ccc2ccccc2n1,-2.4,-2.7,.,5.2,-0.9
COc1ccc(C(CNC(=O)C(C)(C)Oc2ccc(Cl)cc2)N2CCOCC2)cc1 (stereo unspecified),.,.,.,.,-1.9
Cc1cc(C(=O)N/N=C2\CCCC(=O)C2)c2ccccc2n1,73.9*,-4.7,-7.0,26.2,15.3
COCCCn1c(=NC(=O)c2ccccc2)c(C#N)cc2c(=O)n3cccc(C)c3nc21,127.5*,?,51.5*,181.0*,84.3*
CCOc1ccc(C(=O)NCc2ccco2)cc1Cl,2.3,-0.1,.,3.9,-1.9
Cc1ccc(S(=O)(=O)N(C)Cc2ccc(C(=O)N/N=C3\CC(=O)CC(C)(C)C3)cc2)cc1,13.0,4.7,-9.5,1.2,-1.1
COc1ccccc1-c1cc(C(=O)O)c2c(=O)n(C)c(=O)n(Cc3ccccc3)c2n1,4.2,-2.6,.,-1.8,-13.5
CCC(=O)Nc1nc2n(n1)C(c1ccc(OC)cc1)C=C(c1ccccc1)N2 (stereo unspecified),51.2*,-1.8,60.1*,59.9*,.
CN(C)CCN(C(=O)c1ccc2ccccc2c1)c1nc2c(F)cccc2s1,9.1,-0.6,.,5.0,2.1
COc1ccc(C2Nc3ccccc3NC3=C2C(=O)CC(C)(C)C3)cc1OC (stereo unspecified),3.5,-3.0,.,3.9,-2.6
CC1Oc2cc3oc4c(O)c(O)ccc4c(=O)c3c(O)c2C1(C)C (stereo unspecified),31.0*,-1.2,.,10.2,8.1
Cc1ccc(Cn2c(=N)c(C(=O)NCc3ccco3)cc3c(=O)n4ccccc4nc32)cc1,-0.9,-2.0,4.0,14.7,-11.9
O=C(O)C(=O)/C(=C\c1cccc2ccccc12)c1ccc2ccccc2n1,-4.3,-39.7*,-22.1,-33.3,-22.4
Cc1cc2c(=O)cc(-c3ccccc3)oc2c(C(=O)O)c1C,.,.,.,.,-2.7
O=C(Nc1ccc2c(c1)nc1n2CCN(C2CCCCC2)C1)NC1CCCCC1,27.6,-7.7,83.4*,57.1*,.
COc1cccc(C2=CC(c3ccc(OC)c(OC)c3OC)n3nnnc3N2)c1 (stereo unspecified),8.0,-0.2,-10.1,1.0,0.7
CN(C=[N+](C)C)c1cccc2c1C(=O)c1ccccc1C2=O,18.4,-27.7*,1.3,35.3*,15.0
O=[N+]([O-])c1c(NCCCO)cc(Sc2nc3ccccc3s2)c2nonc12,11.2,-9.2,11.7,44.0*,-12.1
COc1ccc(C2=CC(c3ccc(Cl)cc3)n3cnnc3N2)cc1OC (stereo unspecified),44.0*,-11.4,54.7*,58.7*,7.7
Cc1ccccc1Nc1nc(N)nc(COC(=O)c2ccco2)n1,-8.9,.,.,.,6.2
OC[C@@H]1CN(Cc2ccc(Cl)cc2)C[C@H](n2cnc3c(NCc4ccc(F)cc4)ncnc32)O1,.,.,.,.,-19.2
COC1(OC)N=C(N)C2(C#N)C(c3ccc(F)cc3)C12C#N (stereo unspecified),11.1,-3.7,-15.0,5.7,-8.8
SMILES,GLD-1 RNA inh,MEX-5 binding,EBV gp42 block,Bcl-xL primary,eLon inh
CN1C(=O)c2cccc3c(N(C)C)ccc(c23)C1=O,10.3,-14.2,.,74.6*,-57.4
Cc1ccc(CNC(=O)C2CCN(S(=O)(=O)c3c(C)noc3/C=C/N(C)C)CC2)cc1,-20.1,-8.9,.,-24.6,-53.0
COc1cc(NC(=O)CSc2nc3ncnc(N)c3[nH]2)c(C(=O)O)cc1OC,1.9,-30.7*,.,1.1,-4.0
CC1=C([N+](=O)[O-])C(c2ccccc2Cl)NC(=O)N1C (stereo unspecified),3.5,1.8,.,5.0,1.8
CCOc1cc(/C=N/NC(=O)c2ccc(-c3csc(Nc4ccc(C)cc4)n3)cc2)ccc1OCC(=O)O,.,.,89.2*,.,-2.7
Nc1ccc2nc(CN3CCOCC3)[nH]c2c1,6.3,-63.8*,-16.1,9.2,-0.6
COc1ccc(N(C(C)=O)C2C=CS(=O)(=O)C2)c(OC)c1 (stereo unspecified),7.3,2.8,-20.0,6.1,-5.5
Cc1ccccc1C1C(C#N)=C2N=C(N)c3c(sc4c3CCCCC4)N2C2=C1C(=O)CC(C)(C)C2 (stereo unspecified),48.2*,-2.4,12.6,54.6*,-6.8
Nc1nn2c(-c3ccccc3)cc(=O)[nH]c2c1N=Nc1ccc(Br)cc1,.,.,60.1*,.,-7.7
CN=C1S/C(=C\c2ccc(N3CCCC3)c(F)c2)C(=O)N1C,-73.6,-59.1*,-23.2,-7.2,-14.8
N=C1/C(=C\c2ccc(-c3cccc(C(=O)O)c3)o2)C(=O)N=C2SC=C(c3ccccc3)N12,-26.3,1.0,82.2*,0.1,-64.8
COc1cccc(N=Nc2c(=O)[nH]n3c(=O)cc(C)[nH]c23)c1,-1.6,-32.4*,-6.1,11.2,4.7
ONc1cccnc1-n1nc(C(F)(F)F)cc1C(F)(F)F,22.1,-4.3,5.9,37.8*,.
COC(=O)c1ccc(CNC(=O)c2ccc(S(=O)(=O)N3CCCC(C)C3)cc2)cc1 (stereo unspecified),5.2,.,.,-10.3,2.8
OC[C@@H]1CN(Cc2ccc(Cl)cc2)C[C@H](n2cnc3c(NC4CC4)ncnc32)O1,.,.,.,.,-19.4
COC(=O)CCCC1=CC2=C(c3ccccc3)C(=O)C(C)(OC(=O)C3CCCC3)C(=O)C2=CN1CCc1ccccn1 (stereo unspecified),10.7,-16.1,7.6,28.6,4.6
Cc1ccccc1Cn1ccc(=NCc2ccccc2)cc1,0.1,2.0,-12.1,-2.0,.
Cc1ccccc1S(=O)(=O)NNC(=O)C(=O)NNc1ccccn1,8.2,-25.6*,-2.8,2.8,-3.0
O=C(OCc1c(F)cccc1Cl)c1cc([N+](=O)[O-])ccc1N1CCOCC1,7.9,0.4,.,2.9,-3.6
Cn1ncc2c(NNC(=O)Cc3ccccc3)ncnc21,0.9,-34.7*,-10.3,-1.0,-11.8
CC1CCCCN1C(=O)/C(=C\c1ccccc1)c1ccccc1 (stereo unspecified),6.2,-0.9,-5.8,-2.4,-0.4
O=C(NCCc1ccccc1F)C1CCCN1S(=O)(=O)c1ccc2ccccc2c1 (stereo unspecified),2.3,2.3,-5.5,39.5*,-0.3
COc1ccc2nc(-n3c(O)c(C4=c5ccccc5=NC4=O)[nH]c3=S)sc2c1,1.6,0.2,115.1*,14.6,3.0
Cc1ccc(/C=C2/Sc3ccc(C(=O)N4CCN(C)CC4)cc3NC2=O)cc1,16.9,-12.0,.,36.9*,10.1
N#C/C(=C\C=C\c1ccccc1[N+](=O)[O-])C(=O)NC1CCCCC1,-3.5,4.8,-15.2,5.2,-3.8
